From PubChem BioAssay (NCI)
Compounds without any hit were thinned out: in the full panel of roughly 83,000, 20% have a hit.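 Method: cells in 96-well plates; compound added at one concentration; 48 h incubation; percent growth measured; values under 10 scored active.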 Activity calls are given as the source filed them.

Each molecule was assayed on M14 melanoma (assay: NCI-60 one-dose screen, 48 h (100 = growth as untreated, 0 = no growth, -100 = all killed)). Conditions: 10 µM unless noted.
Description: Growth inhibition of the M14 human tumor cell line is measured as a screen for anti-cancer activity. Cells are grown in 96 well plates and exposed to the test compound for 48 hours. Compounds are tested at a single concentration, which is 10^-5 M for most compounds. The reported endpoint is percent growth (GI% or GIPRCNT), where numbers from 0 - 100% represent growth inhibition, and numbers from -100% - 0 represent cell death. For example, a value of 40 represents 60% growth inhibition. A value of 0 means no net growth occurred over the course of the experiment. A value of -40 indicates 40% of cells at the beginning of the experiment died by the end of the experiment. A value of -100 means all cells are dead at the end of the experiment.
NCI-60 Human Tumor Cell Lines Screen was performed using the standard one-dose NCI protocol, which is described in more detail at https://dtp.cancer.gov/discovery_development/nci-60/default.htm.
Compounds with GIPRCNT values below 10 were considered active. Activity score was based on GIPRCNT using the following formula: […]
Score is 0 for GIPRCNT values of 100 or above, 50 for GIPRCNT values of 0, and 100 for GIPRCNT values of -100.

SMILES	growth
Cc1ccccc1[C@H]1C(C(=O)c2ccc(Cl)cc2)C2(N[C@@H]1c1ccccc1)C(=O)Nc1ccccc12 (stereo not given in full)	-77.9% (active)
N/C(=N\c1nc2ccccc2s1)NC(=O)Nc1c(Cl)cccc1Cl	21.8% (inactive)
COCOc1cc2c(=O)c(C)c(C(=O)N[C@@H](Cc3ccccc3)C(O)C(=O)NCc3ccccc3)oc2cc1OC (stereo not given in full)	65.2% (inactive)
O=C(N=Nc1c(O)[nH]c2ccc(Cl)cc12)c1ccc2nc(-c3ccccc3)[nH]c2c1	68.6% (inactive)
COc1ccc(-c2c(Nn3cnnn3)no[n+]2[O-])cc1	59.9% (inactive)
CC12CC[C@@H]3[C@]4(C)COC(c5cn[nH]c5-c5ccc(Br)cc5)O[C@@H]4CC[C@@]3(C)[C@@H]1CC(C1=CCOC1=O)O2 (stereo not given in full)	38.8% (inactive)
CCN1C(=O)/C(=N\N=C(/C)c2ccc3c(c2)Nc2ccccc2S3)c2cc(Cl)ccc21	67.5% (inactive)
COc1cccc(/C=C/c2nc3ccccc3c(=O)n2CC(=O)Nc2ccc(Cl)cc2)c1	76.3% (inactive)
CC1(C)CC[C@]2(C(=O)O)CC[C@]3(C)C(=CCC4[C@@]5(C)C[C@@H](O)[C@@H]6OC(c7ccccc7F)OC[C@@]6(C)C5CC[C@]43C)C2C1 (stereo not given in full)	17.8% (inactive)
COc1ccc(/C=N/NC(=O)Cn2nc(Cc3ccc(OC)cc3)c3onc(C)c3c2=O)cc1	63.9% (inactive)
Nc1nnc(-c2c[nH]c3ccc(Br)cc23)c(-c2c[nH]c3ncc(Br)cc23)n1	38.6% (inactive)
Cn1cc(-c2cc(N)n3nc(-c4cn(C)c5ccc(Cl)cc45)cc3n2)c2ccccc21	102% (inactive)
COc1cc(-c2nc3cc(Cl)c(Cl)cc3[nH]2)ccc1OCc1nnc(-c2cccs2)o1	41.8% (inactive)
CN(C)c1nc(NCCNS(=O)(=O)c2ccc(C(=O)/C=C/c3ccc(C(F)(F)F)cc3)cc2)nc(Nc2ccc(F)cc2)n1	-48.3% (active)
Cc1ccc(-c2nc(C#N)c(S(=O)(=O)N3CCN(S(=O)(=O)c4ccc(Cl)cc4)CC3)o2)cc1	91.5% (inactive)
CC1(C)CC[C@]2(C(=O)Nc3ccc(Br)cc3)CC[C@]3(C)C(=CCC4[C@@]5(C)C[C@@H](O)[C@H](O)[C@@](C)(CO)C5CC[C@]43C)C2C1 (stereo not given in full)	31.9% (inactive)
COc1cc(C2CC(c3cc(OC)c(OC)c(OC)c3)=Nc3c(N)nc(N)nc3N2)ccc1Oc1nc(NCCO)nc(N2CCOCC2)n1 (stereo not given)	102% (inactive)
O=C(Cn1c(/C=C/c2ccccc2)nc2ccccc2c1=O)Nc1ccc(Cl)cc1	81.7% (inactive)
Cn1cc(-c2nc(N)nnc2-c2c[nH]c3ccc(F)cc23)c2cc(Br)cnc21	-9.79% (active)
C=C1CCC2C3(C)COC(c4ccccc4)OC3CCC2(C)C1CC(NCc1ccccc1)C1=CCOC1=O (stereo not given)	76% (inactive)

SMILES	growth
C[C@H](Nc1nc(NCCc2ccccc2)nc2ccccc12)c1ccccc1	-84.5% (active)
Clc1ccc(-c2ccc(OCCCN3CCN(c4ccncc4)CC3)cc2)cc1	-54.6% (active)
NC(=S)Nc1cccc(NC(N)=S)c1	125% (inactive)
O=c1onc(-c2cc3ccccc3nc2Cl)n1-c1cccc2ccccc12	38.3% (inactive)
COc1cc(-c2nc3ccc(C)cc3[nH]2)ccc1OCc1nnc(-c2ccc(Br)cc2)o1	31.2% (inactive)
COc1ccc(/C=C/c2nc3ccccc3c(=O)n2CC(=O)Nc2ccc(Cl)cc2)cc1	77.8% (inactive)
CCCSc1nc(Nc2ccc(S(N)(=O)=O)cc2)c(C#N)c(-c2cc(OC)c(OC)c(OC)c2)n1	18.3% (inactive)
CCCSc1nc(Nc2ccc(S(N)(=O)=O)cc2)c(C#N)c(-c2ccc(Cl)cc2)n1	18.8% (inactive)
COc1cc(/C=C/C(=O)c2nnn(-c3ccc(Cl)cc3)c2C)cc(OC)c1OC	30.4% (inactive)
CC(=O)NNc1ccc2nnc(-c3ccccc3)n2n1	98.8% (inactive)
Brc1ccc(N/N=C/c2c[nH]c3ccc(Br)cc23)nc1	-71.3% (active)
COc1ccc(NC(=O)Cn2c(/C=C/c3cccc([N+](=O)[O-])c3)nc3ccccc3c2=O)cc1	76.7% (inactive)
Nc1n[nH]c2cccc(C#Cc3cccc(NC(=O)c4cccc(Cl)c4)c3)c12	15.9% (inactive)
Cc1ccc2c(N)c(C(=O)Nc3ccc(OC(F)(F)F)cc3)sc2n1	82.9% (inactive)
O=C(COc1ccc(NC(=O)Nc2ccc(Cl)cc2)cc1)N/N=C/c1ccccc1	-66.1% (active)
O=C1Nc2ccc([N+](=O)[O-])cc2C1=Nc1ccccc1	104% (inactive)
CCCCCCCCc1ccc(C(=O)Nc2ccc(C)cc2C(=O)O)cc1C	99.9% (inactive)
N/C(=N\c1nc2ccccc2s1)NC(=O)NCCCCCCO	67.3% (inactive)
O=C(/C=C/Nc1ccc2oc(=O)ccc2c1)c1cc2cc(Br)ccc2oc1=O	99.4% (inactive)
COc1cc2c(c(OC)c1OC)C(=O)CC(c1cccc(NC(=O)c3cccc([N+](=O)[O-])c3)c1)O2 (stereo not given)	37.2% (inactive)
